In PubChem BioAssay (NCI):
Compounds without any hit were thinned out: in the full panel of roughly 83,000, 20% have a hit.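 Step 1: grow cells in 96-well plates. Step 2: add test compound at a single concentration. Step 3: incubate 48 h. Step 4: record percent growth.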 Values without a mark were called inactive. Calls of active or inactive are those of the source. The calls were made as follows: active = growth percent below 10; inactive = the rest.

Tests used:
Assay in all cases: NCI-60 one-dose screen, 48 h (100 = growth as untreated, 0 = no growth, -100 = all killed)
Conditions in all cases: 10 µM unless noted
SK-MEL-2 melanoma = system: SK-MEL-2 melanoma
EKVX NSCLC = system: EKVX NSCLC
SN12C renal = system: SN12C renal
TK-10 renal = system: TK-10 renal
ACHN renal = system: ACHN renal
CCRF-CEM leukemia = system: CCRF-CEM leukemia
SR leukemia = system: SR leukemia
RPMI-8226 leukemia = system: RPMI-8226 leukemia
OVCAR-8 ovarian = system: OVCAR-8 ovarian
OVCAR-5 ovarian = system: OVCAR-5 ovarian
OVCAR-4 ovarian = system: OVCAR-4 ovarian
SK-OV-3 ovarian = system: SK-OV-3 ovarian
IGROV1 ovarian = system: IGROV1 ovarian
OVCAR-3 ovarian = system: OVCAR-3 ovarian
NCI/ADR-RES ovarian = system: NCI/ADR-RES ovarian
UO-31 renal = system: UO-31 renal
CAKI-1 renal = system: CAKI-1 renal
A498 renal = system: A498 renal
MOLT-4 leukemia = system: MOLT-4 leukemia
HS 578T breast = system: HS 578T breast

SMILES	growth (SK-MEL-2 melanoma)	growth (EKVX NSCLC) [%]	growth (SN12C renal)	growth (TK-10 renal)	growth (ACHN renal)	growth (CCRF-CEM leukemia)	growth (SR leukemia)	growth (RPMI-8226 leukemia)	growth (OVCAR-8 ovarian)	growth (OVCAR-5 ovarian) [%]	growth (OVCAR-4 ovarian)	growth (SK-OV-3 ovarian)	growth (IGROV1 ovarian)	growth (OVCAR-3 ovarian)	growth (NCI/ADR-RES ovarian)	growth (UO-31 renal)	growth (CAKI-1 renal)	growth (A498 renal)	growth (MOLT-4 leukemia)	growth (HS 578T breast)
Cc1ccc([N+](=O)[O-])c(C)n1	120%	97.2	106%	117%	91.5%	96.4%	106%	99.4%	98.4%	83.5	99.1%	106%	95%	107%	115%	–	–	–	–	–
O=C(OCC1CCCO1)c1ccc([N+](=O)[O-])cc1 (configuration not stated)	103%	106	–	99.4%	104%	94.2%	116%	103%	99.2%	109	117%	97.9%	101%	111%	103%	86.9%	106%	82.2%	101%	96.7%
COc1ccc(C2CC(c3ccccc3)=Nc3ccccc3S2)cc1 (configuration not stated)	85.6%	–	103%	113%	103%	85.2%	49%	82.1%	115%	116	97.2%	95.3%	92%	93.3%	94.7%	57.5%	84%	91.8%	77.6%	102%
CN(C)CCOC(=O)Nc1ccc(Cc2ccc(NC(=O)OCCN(C)C)cc2)cc1	101% [100 µM]	–	97.5% [100 µM]	124% [100 µM]	86.8% [100 µM]	51.3% [100 µM]	-39.4% [100 µM] (active)	16.8% [100 µM]	98.2% [100 µM]	–	94.6% [100 µM]	137% [100 µM]	83.2% [100 µM]	90.4% [100 µM]	98.5% [100 µM]	68.6% [100 µM]	73% [100 µM]	126% [100 µM]	37.6% [100 µM]	73.1% [100 µM]
COC1(OC)C2(Cl)C(Cl)=C(Cl)C1(Cl)C1COCC12 (configuration not stated)	89.7%	–	99.2%	94.7%	108%	103%	89.9%	106%	93.9%	–	97.7%	96%	113%	110%	110%	91.6%	93.9%	87.6%	102%	87.4%
C=CC1=NC(C)(C)CC(C)O1 (configuration not stated)	112%	–	99.2%	106%	101%	95.7%	113%	–	113%	104	98.6%	108%	–	113%	112%	111%	114%	98.3%	98.5%	107%
O=S1(=O)c2ccccc2Oc2ccccc21	100%	–	96.8%	101%	99.7%	127%	101%	110%	99.6%	96.3	100%	104%	105%	114%	108%	93.9%	92.9%	99.7%	111%	106%
CCCCCCCCCCCCCCCCCC(=O)NCCNC(=O)CCCCCCCCCCCCCCCCC	90.2%	–	97.2%	106%	86.2%	61.9%	0.967% (active)	86.4%	98.2%	94.8	95%	84.5%	66.3%	96.9%	93.9%	49%	83.3%	101%	67.2%	107%
OCc1cccnc1	94%	–	99.2%	102%	102%	92.1%	95.1%	102%	95.2%	99.6	115%	107%	–	114%	115%	81.7%	35.5%	78.4%	109%	97.2%
CC(=O)NC(O)C(Cl)Cl (configuration not stated)	100%	–	110%	97.3%	105%	99.4%	97.2%	95.8%	96.4%	–	97.5%	-22.9% (active)	107%	74.5%	98.5%	92.8%	92.3%	94.3%	104%	107%
C1C[S+]2CC[S+]1CC2	101%	–	101%	97.9%	99.2%	89.9%	101%	95.1%	96%	107	115%	100%	106%	102%	99.3%	106%	108%	105%	100%	108%
CC(CC(CCC(=O)O)(c1ccccc1)c1ccccc1)N(C)C (configuration not stated)	104%	–	99.2%	98.2%	106%	98.9%	98.6%	109%	94.4%	98.4	96.1%	97.6%	107%	67.3%	108%	91.4%	95%	95%	107%	–
Ic1cccs1	97.9%	–	98.9%	95.8%	103%	96%	97.9%	106%	99.2%	–	–	115%	105%	107%	98.8%	90.5%	101%	96.5%	98.9%	98.8%
O=C1NC(=O)C(c2ccccc2)O1 (configuration not stated)	90.1%	–	103%	101%	99.2%	101%	93.3%	99.5%	102%	106	98.2%	96.6%	108%	117%	97.8%	87.6%	98%	102%	98.3%	117%
C/C(O)=C(/C=N/C(=S)Nc1ccccc1)C(=O)Nc1ccccc1C	114%	–	94.8%	110%	103%	90.9%	91.7%	103%	–	117	83%	101%	105%	105%	103%	89.7%	101%	86.1%	96.9%	94.8%
NC(=O)c1cc2c3ccccc3ccn2c1-c1ccccc1	-7.59% (active)	–	28.5%	47.7%	23.6%	2.84% (active)	-22.3% (active)	7.04% (active)	8.3% (active)	33.5	43.2%	12.7%	20.2%	-20.6% (active)	-12% (active)	32.2%	-9.87% (active)	34.4%	7.02% (active)	70.3%
CCN(C(C)=O)c1ccc([N+](=O)[O-])cc1	107%	–	105%	93%	113%	98.9%	97%	–	99.2%	111	113%	109%	107%	107%	102%	89.7%	102%	82.5%	95.6%	99.8%
Cc1ccc(C(C)C)c(OCC(=O)O)c1	118%	–	100%	107%	112%	96.8%	109%	107%	–	98.7	112%	108%	109%	113%	111%	97%	110%	73.6%	111%	101%

SMILES	growth (SK-MEL-2 melanoma)	growth (EKVX NSCLC) [%]	growth (SN12C renal)	growth (TK-10 renal)	growth (ACHN renal)	growth (CCRF-CEM leukemia)	growth (SR leukemia)	growth (RPMI-8226 leukemia)	growth (OVCAR-8 ovarian)	growth (OVCAR-5 ovarian) [%]	growth (OVCAR-4 ovarian)	growth (SK-OV-3 ovarian)	growth (IGROV1 ovarian)	growth (OVCAR-3 ovarian)	growth (NCI/ADR-RES ovarian)	growth (UO-31 renal)	growth (CAKI-1 renal)	growth (A498 renal)	growth (MOLT-4 leukemia)	growth (HS 578T breast)
CCCC(=O)c1cccs1	115%	–	95.6%	101%	103%	102%	95.8%	105%	107%	100	–	103%	110%	107%	101%	98%	99.7%	61%	100%	95.2%
COC(=O)c1cccc([N+](=O)[O-])c1	94.1%	–	95.2%	101%	109%	104%	99%	–	107%	111	130%	115%	111%	108%	102%	98.2%	108%	92.9%	105%	–
ClCC(Cl)C1CCC(Cl)C(Cl)C1 (configuration not stated)	110%	–	104%	100%	99.3%	97.5%	99.5%	100%	95.6%	105	104%	100%	117%	114%	104%	86.3%	97.2%	85.5%	105%	103%
NNC(=O)c1ccccc1N	168%	–	108%	129%	111%	-39.5% (active)	156%	88.9%	107%	89.8	–	114%	127%	124%	105%	99.2%	104%	140%	112%	117%
CC(=O)NC(CCc1ccc(Cl)c(Cl)c1)c1cccc(O)c(=O)c1 (configuration not stated)	17.8%	–	12.4%	25.8%	17.5%	4.93% (active)	6.21% (active)	–	13.9%	47	24.5%	12.7%	–	20.1%	–	-20.9% (active)	-0.0278% (active)	36%	4.68% (active)	54.1%
CCCCNc1ccc(-c2ccc(NCCCC)cc2)cc1	101%	–	81.4%	92%	71.1%	51.9%	44.1%	61.8%	82.1%	90.3	63.5%	94.5%	78%	67.8%	79.3%	58.8%	64.8%	59.7%	68.8%	84.2%
OC(CBr)CCBr (configuration not stated)	124%	–	96.8%	131%	100%	88.2%	78.3%	98.8%	99.8%	–	93.5%	101%	89.5%	112%	106%	103%	92.4%	97.5%	104%	103%
CCN(CC)CCCC(C)NC(=S)N/N=C(\C)c1ccccn1 (configuration not stated)	83.6%	–	35.9%	48.4%	31.4%	29.8%	17.7%	58.9%	36.1%	55.1	–	52.3%	32.3%	51%	93.7%	14.8%	20.1%	72.1%	9.05% (active)	92.6%
CCOC(=O)c1ccc(Nc2sc(C(=O)c3ccc(Br)cc3)c(N)c2C#N)cc1	21.7%	–	43.9%	42.4%	44%	12.8%	18.6%	18.7%	–	46.8	70.5%	11.7%	31.3%	-6.38% (active)	22%	25.6%	10.7%	-8.46% (active)	33.5%	20.8%
S=C(Sc1ccc(Cl)cc1)Sc1ccc(Cl)cc1	90.9%	–	-47.6% (active)	-36.3% (active)	70%	-15.8% (active)	-46.5% (active)	-46.6% (active)	22.1%	60.1	10.1%	109%	-49.8% (active)	-64.7% (active)	5.64% (active)	-59.8% (active)	-75.6% (active)	70.6%	-25.4% (active)	7.84% (active)
CC(C)(N)CO[C@H]1C[C@H]2CC[C@@]1(C)C2(C)C	108%	–	100%	105%	100%	105%	106%	108%	102%	95	104%	112%	106%	93.6%	103%	91.8%	97%	81.7%	107%	81.9%
CSc1cnc2ccccc2n1	86%	–	94.4%	94.1%	107%	113%	95.4%	109%	95.5%	101	–	97.2%	104%	107%	103%	78.4%	97%	105%	107%	98.8%
CC(C)N(CCCC#N)C(C)C	121%	–	94%	104%	98%	86.9%	108%	98.2%	–	96.7	88.7%	110%	103%	108%	121%	86%	95.1%	79.4%	112%	86.7%
CCCC(=O)CC(=O)c1ccccc1	78.5%	–	96.3%	94.8%	105%	97.5%	107%	103%	–	101	112%	-20% (active)	108%	99.4%	100%	90.8%	107%	70.4%	107%	106%
CC1(C)CCC(C)(C)NC(=S)N1	94.1%	–	97.1%	98%	104%	102%	92.1%	96.4%	106%	–	107%	105%	121%	111%	108%	88.2%	100%	112%	97.5%	109%
CC(O)C(F)(F)C(F)(F)C(F)(F)F (configuration not stated)	111%	–	110%	102%	93.8%	108%	97.6%	128%	110%	98.7	103%	118%	114%	121%	110%	95.3%	99.2%	120%	96.4%	–
CC(=O)OC/C(C)=C\CC(C)COC(C)=O (configuration not stated)	113%	–	99.6%	112%	96.9%	96.9%	83%	94.2%	99.8%	–	105%	101%	106%	112%	104%	87.7%	96.3%	95.7%	111%	100%
C=CCC(O)C=C (configuration not stated)	106%	–	101%	96.2%	100%	94.1%	84.4%	105%	101%	108	106%	94%	103%	108%	103%	83.1%	97.4%	88.7%	91.4%	101%
